The record followed here is paper PMC5540273 (PLoS ONE, 2017).

Some test systems named below: LTK; LYN; MAK; MAP3K15; MAP3K1; MAP3K2; MAP3K3; MAP3K4; MAP4K2; MAP4K3; MAP4K4; MAP4K5; MAPKAPK2; MAPKAPK5; MARK1; MARK2; MARK3; MARK4; MAST1.
Holding throughout (settings): concentration: 1 μM, replicates: in singlicate; n = 1
The test system of a further assay is T1, LZK.
T1 construct: gene MAP3K13

The structures appear in SMILES notation.
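Further: KINOMEscan kinase panel screen.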

As for `O=C(NCCNc1ccnc(Nc2ccc(F)cc2)n1)Nc1ccccc1F` [GSK1379880], the “%Inh” value in the assay on LTK was 0%; in the assay with LYN, 0%; in the assay with LZK, 0%; in the assay with MAK it was 0%; in the assay with MAP3K15 it was 14%; in the assay on MAP3K1, 0%. The “%Inh” value is 0% with MAP3K2; 0% in the assay with MAP3K3; 29% in the assay with MAP3K4; 0% in the assay on MAP4K2; 0% in the assay with MAP4K3; 0% in the assay on MAP4K4. Also, the “%Inh” value is 0% with MAP4K5; 12% in the assay on MAPKAPK2; 0% in the assay with MAPKAPK5; 0% in the assay with MARK1; 0% in the assay with MARK2; 0% with MARK3. Moreover, the “%Inh” value with MARK4 and with MAST1 was 0% in each case.

`O=C(Nc1n[nH]c2cc(-c3cccc(F)c3)ccc12)C1CC1` [SB-735464]: the “%Inh” value in the assay with LTK was found to be 0%; in the assay with LYN it was 9%; in the assay with LZK, 2%; in the assay with MAK it was 3%; with MAP3K15, 48%; in the assay with MAP3K1, 22%. For the same compound, the “%Inh” value was found to be 5% with MAP3K2; 10% in the assay on MAP3K3; 24% with MAP3K4; 6% in the assay with MAP4K2; 0% in the assay with MAP4K3; 42% in the assay with MAP4K4. For the same compound, the “%Inh” value in the assay on MAP4K5 is 6%; in the assay with MAPKAPK2 it was 0%; in the assay with MAPKAPK5 it was 21%; with MARK1, 9%; in the assay with MARK2 it was 25%; with MARK3 it was 0%. Besides, the results for the “%Inh” value in the assay with MARK4 and with MAST1 were 5% and 34%, respectively.

As for `Cc1c2ccc(N(C)c3ccnc(Nc4cccc(S(N)(=O)=O)c4)n3)cc2nn1Cc1ccccc1.Cl.Cl` [GW787226], the “%Inh” value in the assay with LTK is recorded as 45%; in the assay with LYN it was 84%; in the assay with LZK, 0%; in the assay with MAK it was 0%; in the assay on MAP3K15, 0%; in the assay on MAP3K1, 0%. The “%Inh” value in the assay on MAP3K2 came out at 31%; in the assay on MAP3K3, 0%; with MAP3K4, 22%; in the assay with MAP4K2, 0%; with MAP4K3 it was 70%; in the assay on MAP4K4, 33%. In addition, the “%Inh” value was 87% in the assay with MAP4K5; 0% in the assay on MAPKAPK2; 0% with MAPKAPK5; 18% with MARK1; 0% in the assay with MARK2; 49% in the assay with MARK3. Also, the “%Inh” value in the assay with MARK4 was 36%; in the assay on MAST1 it was 0%.

For the compound `CCn1cnc2c(N)ncnc21` [GW345098], the “%Inh” value with LTK was 16%; in the assay with LYN, 0%; in the assay with LZK, 3%; in the assay on MAK, 0%; in the assay on MAP3K15, 6%; with MAP3K1 it was 18%. The “%Inh” value in the assay with MAP3K2 was 9%; with MAP3K3 it was 20%; in the assay with MAP3K4, 11%; in the assay with MAP4K2, 19%; in the assay on MAP4K3, 1%; with MAP4K4, 0%. Besides, the “%Inh” value in the assay on MAP4K5 was found to be 0%; with MAPKAPK2 it was 0%; with MAPKAPK5 it was 10%; in the assay on MARK1, 0%; with MARK2, 12%; in the assay on MARK3, 4%. Further, the results for the “%Inh” value with MARK4 and with MAST1 were 0% and 5%, respectively.

Consider `Cl.Nc1ncnc2occ(-c3ccc(NC(=O)Nc4cc(C(F)(F)F)ccc4F)cc3)c12` [SB-707548], for which the “%Inh” value in the assay on LTK turned out to be 97.2%; in the assay with LYN, 75%; in the assay with LZK, 40%; in the assay on MAK it was 6%; with MAP3K15 it was 5%; in the assay on MAP3K1 it was 34%. Also, the “%Inh” value is 8% in the assay on MAP3K2; 17% in the assay on MAP3K3; 25% with MAP3K4; 62% in the assay with MAP4K2; 77% in the assay with MAP4K3; 92.9% in the assay with MAP4K4. Moreover, the “%Inh” value is recorded as 99.7% in the assay with MAP4K5; 15% in the assay on MAPKAPK2; 0% in the assay with MAPKAPK5; 0% with MARK1; 32% in the assay with MARK2; 26% with MARK3. Also, the “%Inh” value in the assay on MARK4 and with MAST1 was 0% in each case.

On to `CN(C(=O)c1ccc(-c2cc(-c3c[nH]nc3-c3ccccn3)ccn2)cc1)C1CCOCC1` [GW810083], for which the “%Inh” value in the assay on LTK is reported as 0%; in the assay with LYN, 0%; in the assay with LZK, 0%; in the assay with MAK, 6%; with MAP3K15, 0%; in the assay on MAP3K1 it was 0%. For the same compound, the “%Inh” value stood at 0% in the assay on MAP3K2; 0% in the assay on MAP3K3; 0% with MAP3K4; 0% in the assay on MAP4K2; 0% with MAP4K3; 9% in the assay on MAP4K4. Besides, the “%Inh” value amounted to 0% in the assay on MAP4K5; 0% with MAPKAPK2; 0% in the assay on MAPKAPK5; 9% in the assay on MARK1; 36% with MARK2; 0% in the assay on MARK3. The entries for the “%Inh” value in the assay on MARK4 and in the assay on MAST1 were 30% and 38%, respectively.

As to `COc1ccc(COc2cc(-n3cnc4ccccc43)sc2C(N)=O)cc1` [GSK1024304], the “%Inh” value amounted to 6% in the assay with LTK; 0% in the assay on LYN; 0% with LZK; 0% in the assay on MAK; 0% with MAP3K15; 0% in the assay on MAP3K1. Besides, the “%Inh” value in the assay with MAP3K2 stood at 0%; with MAP3K3, 0%; with MAP3K4 it was 20%; in the assay with MAP4K2 it was 0%; with MAP4K3, 0%; with MAP4K4, 2%. Further, the “%Inh” value in the assay on MAP4K5 is given as 24%; in the assay on MAPKAPK2, 0%; with MAPKAPK5 it was 0%; in the assay on MARK1, 0%; in the assay with MARK2 it was 1%; with MARK3, 5%. The “%Inh” value is on record as 11% with MARK4 and 0% in the assay on MAST1.

Consider `Cn1ccc2ncnc(Oc3ccc(NC(=O)Nc4ccncc4)c(Cl)c3)c21`, for which the “%Inh” value came out at 0% with LTK; 0% in the assay on LYN; 0% with LZK; 10% with MAK; 0% with MAP3K15; 0% in the assay with MAP3K1. For the same compound, the “%Inh” value with MAP3K2, with MAP3K3, in the assay on MAP3K4, with MAP4K2, in the assay on MAP4K3 and in the assay on MAP4K4 was 0% throughout. The “%Inh” value amounted to 0% in the assay with MAP4K5; 0% in the assay with MAPKAPK2; 0% in the assay on MAPKAPK5; 0% in the assay with MARK1; 11% in the assay on MARK2; 2% in the assay on MARK3. The “%Inh” value in the assay on MARK4 is 0%; in the assay on MAST1, 2%.

For the compound `NCC(NC(=O)c1cc(-c2cn[nH]c2)c(-c2ccnc3[nH]ccc23)s1)c1ccccc1.O=C(O)C(F)(F)F.O=C(O)C(F)(F)F` (centres unmarked) [GSK1325775], the “%Inh” value in the assay on LTK is listed as 0%; in the assay with LYN it was 0%; in the assay on LZK it was 0%; in the assay on MAK, 16%; with MAP3K15, 21%; with MAP3K1 it was 12%. The “%Inh” value in the assay on MAP3K2 was determined as 8%; in the assay with MAP3K3, 0%; in the assay with MAP3K4, 20%; with MAP4K2 it was 84%; in the assay with MAP4K3, 6%; in the assay with MAP4K4, 31%. Besides, the “%Inh” value was 25% with MAP4K5; 0% in the assay on MAPKAPK2; 0% in the assay with MAPKAPK5; 0% in the assay on MARK1; 25% in the assay with MARK2; 0% in the assay with MARK3. The “%Inh” value with MARK4 and in the assay on MAST1 was 0% each time.

As to `O=C(NCCCN1CCOCC1)c1cccc(Nc2nccc(Nc3ccc(Oc4ccccc4)cc3)n2)c1` [GW663929], the “%Inh” value worked out at 0% in the assay on LTK; 72% in the assay on LYN; 28% in the assay with LZK; 36% in the assay on MAK; 0% with MAP3K15; 0% with MAP3K1. The “%Inh” value in the assay with MAP3K2 was 0%; in the assay with MAP3K3, 0%; with MAP3K4, 0%; in the assay on MAP4K2, 13%; with MAP4K3 it was 0%; in the assay on MAP4K4 it was 6%. Further, the “%Inh” value with MAP4K5 is on record as 0%; in the assay with MAPKAPK2, 0%; in the assay with MAPKAPK5 it was 0%; in the assay on MARK1, 0%; with MARK2, 19%; with MARK3 it was 8%. Moreover, the “%Inh” value with MARK4 and in the assay on MAST1 was 0% throughout.
